Data: PubChem BioAssay AID588591 (National Center for Advancing Translational Sciences (NCATS), 2011)
Among all 390,000 compounds or so, about 4,700 (1.2%) were called active. Roughly 4% stayed inconclusive and do not appear here. Calls come from the whole dose curve; as a rule, active = well fitted inhibition curve with a large enough effect; inconclusive = small, poorly fitted or top-dose-only effect, or another doubt; inactive = no such curve, though single readings can be large or run the other way. The full list was thinned out, with actives kept by preference.

Each compound was assayed against DNA polymerase eta (Homo sapiens) (UniProt Q9Y253) (assay: qHTS for Inhibitors of Polymerase Eta). Details: recombinant Pol eta, fluorescent DNA replication assay; series mostly up to 114 µM; activity change, negative = inhibition: at the top concentration.
Summary of the method: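 Pol eta at 10 nM preincubated with compounds 15 min at room temperature; reaction started with fluorescent substrate (50 nM final) and read kinetically at 0 and 10 min.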
% is set by controls: 0 for no effect and ±100 for the full control effect; potency is the fitted concentration of half-maximal effect.

Chain of DNA polymerase eta (Homo sapiens) (Q9Y253 whole entry, looked up): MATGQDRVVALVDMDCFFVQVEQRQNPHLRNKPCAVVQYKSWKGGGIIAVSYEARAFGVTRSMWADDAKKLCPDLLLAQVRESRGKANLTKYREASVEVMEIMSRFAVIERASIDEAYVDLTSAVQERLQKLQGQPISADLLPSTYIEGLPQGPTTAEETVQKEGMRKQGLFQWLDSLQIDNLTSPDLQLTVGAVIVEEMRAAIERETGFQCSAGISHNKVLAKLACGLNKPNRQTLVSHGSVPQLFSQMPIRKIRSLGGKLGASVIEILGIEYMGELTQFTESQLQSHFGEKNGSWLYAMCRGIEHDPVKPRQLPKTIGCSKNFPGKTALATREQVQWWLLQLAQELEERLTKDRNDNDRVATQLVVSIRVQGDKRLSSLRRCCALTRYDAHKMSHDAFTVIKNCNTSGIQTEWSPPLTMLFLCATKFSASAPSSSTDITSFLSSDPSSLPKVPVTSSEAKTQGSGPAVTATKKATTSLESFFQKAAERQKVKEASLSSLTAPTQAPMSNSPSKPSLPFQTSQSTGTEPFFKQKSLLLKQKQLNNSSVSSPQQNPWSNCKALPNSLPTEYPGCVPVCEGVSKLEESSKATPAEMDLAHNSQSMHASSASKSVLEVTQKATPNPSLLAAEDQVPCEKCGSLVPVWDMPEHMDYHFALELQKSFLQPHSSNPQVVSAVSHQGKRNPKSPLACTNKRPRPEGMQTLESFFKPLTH

SMILES | activity change, negative = inhibition | Potency
O=C(c1ccc(Cl)cc1)n1nc(-c2cccnc2)nc1NCc1ccc(F)cc1 | -15.6% (inactive) | 
CCCC(=O)N1CCN(c2nc3c(OC)ccc(C)c3s2)CC1 | -6.03% (inactive) | 
Cc1cc(C)cc(NS(=O)(=O)c2ccc3[nH]cc(C(=O)N4CCCCC4)c(=O)c3c2)c1 | -10.1% (inactive) | 
COC(=O)c1cccc(NC(=O)CSc2nc(C)cc(=O)[nH]2)c1 |  | 20 µM (active)
CCOC(=O)C1=C(c2ccccc2)NC(=O)NC1c1cc(OC)c(OC)cc1OC (stereo not given) | 5.55% (inactive) | 
O=C(c1ccccc1)c1ccc(OC(=O)N2CCCC2)cc1 | -11.8% (inactive) | 
C=CCOC(=O)C1=C(C)NC(SCC(=O)OCC)=C(C#N)C1c1ccc(C)cc1 (stereo not given) |  | 17.8 µM (active)
COC(=O)c1ccc(C(NC(=O)OCc2ccccc2)/C(C)=C/[C@@H](C)C(=O)NCc2ccc(OC)c(OC)c2)cc1 (stereo not given in full) | -11.8% (inactive) | 
COc1ccc2oc(=O)c(-c3cn4c(n3)sc3cc(OC)ccc34)cc2c1 | -9.11% (inactive) | 
CC(C)Cn1c(=O)c2ccccc2n2c(CCC(=O)N3CCN(c4cccc(Cl)c4)CC3)nnc12 | -8.33% (inactive) | 
CCN(CC)c1ccc(NS(=O)(=O)c2cc(-c3cc(C)no3)ccc2C)c(C)c1 | -12.1% (inactive) | 
COc1ccc(CN2C(=O)C(NC(=O)c3cccc(C)c3)(C(F)(F)F)N=C2c2ccccc2)cc1 (stereo not given) | -19.9% (inactive) | 
Cn1c(SCC(=O)N2CCCc3ccccc32)ncc(C(=O)Nc2ccc(F)cc2)c1=O | -6.35% (inactive) | 
CCOc1ccccc1NC(=O)Cn1c(=O)n(Cc2ccccc2)c(=O)c2c(C)c(C(=O)N(C)C)sc21 | -27% (inactive) | 
Cc1ccccc1CNC(=O)C(=O)NCC(c1cccs1)S(=O)(=O)c1cccs1 (stereo not given) | -3.21% (inactive) | 
Cc1ccc(-c2ccc(/C=C(\C#N)C(N)=S)o2)c([N+](=O)[O-])c1 | -15.7% (inactive) | 
O=C(CSc1cn(CC(=O)N2CCOCC2)c2ccccc12)Nc1ccccc1 | -21.2% (inactive) | 
Cc1ccc(CCNC(=O)c2ccc(CNS(=O)(=O)c3ccc(C)cc3)cc2)cc1 | -15.1% (inactive) | 
CCc1ccc(NC(=O)c2sc3nc4c(cc3c2N)CN(CC)CC4)cc1 | 4.03% (inactive) | 
Cn1c(=O)c2c(SCC(=O)N3CCc4ccccc43)nc(-c3ccc(Cl)cc3)nc2n(C)c1=O | -13.8% (inactive) | 
CCc1ccc2oc(-c3ccc(NC(=O)c4cc5ccccc5o4)cc3)nc2c1 | -4.85% (inactive) | 
CCc1cc2c(-c3ccccc3)cc(=O)oc2c2c1OCN(Cc1ccc(C)cc1)C2 | -17.1% (inactive) | 
Cc1ccc(Cl)cc1NC(=O)COC(=O)C1CCCCC1 | -12.7% (inactive) | 
COc1ccc(NC(=O)CCNS(=O)(=O)c2ccc3c(c2)CCCC(=O)N3)cc1Cl | -2.43% (inactive) | 

SMILES | activity change, negative = inhibition | Potency
O=C(O)C1=C(C(=O)O)C2CCC1C2 |  | 17.8 µM (active)
Cc1ccc(N=C2NC(=O)/C(=C/C=C/c3ccco3)S2)cc1C |  | 8.91 µM (active)
CCN(CC)S(=O)(=O)c1ccc2c(c1)nc(CN(C)C(=O)Nc1ccc(Cl)cc1)n2C | -11% (inactive) | 
CN1OC(COC(=O)c2ccc(Cl)cc2)CC1c1ccccc1 (stereo not given) | -10% (inactive) | 
COc1ccc(NC(=O)c2sc3nc[nH]c(=O)c3c2C)cc1 | -4.88% (inactive) | 
NC1=NC(c2cc(F)cc(F)c2)n2c(nc3ccccc32)N1 (stereo not given) | -10.4% (inactive) | 
CCOC(=O)C1C(=O)C=C(c2ccc(OC)cc2)CC1c1ccco1 (stereo not given) | -5.95% (inactive) | 
C=CCn1c(=S)[nH]c2scc(-c3ccco3)c2c1=O |  | 17.8 µM (active)
Cc1cc(C)c2oc(C(=O)Nc3ccc(S(=O)(=O)N(C)c4ccccc4)cc3)cc(=O)c2c1 | -7.98% (inactive) | 
O=C(NC1CCCCC1)C1CCCN(S(=O)(=O)c2ccc(Br)s2)C1 (stereo not given) | -5.27% (inactive) | 
OC[C@H]1O[C@@H](n2cnc3c(N[C@H]4CC5CCC4C5)ncnc32)[C@H](O)[C@@H]1O (stereo not given in full) | -4.42% [at 57.1 µM] (inactive) | 
COc1ccc(Br)cc1CNC(=O)c1cc(=O)[nH]c2ccc(S(=O)(=O)N3CCCC3)cc12 | -19.4% (inactive) | 
COc1ccc(OC)c(-c2nc(C(N)=O)c3c(n2)n(-c2ccc4c(c2)OCO4)c(=O)n3C)c1 | -0.421% (inactive) | 
COc1ccc(/C=C/C(=O)c2cc(Br)ccc(=O)c2O)cc1 |  | 31.6 µM (active)
O=C(Nc1ccc(F)cc1)c1cccnc1N1CCOCC1 | 5.47% (inactive) | 
COC(=O)c1ccc(NC(=O)c2cccc3c2C(=O)N(C2CCCCC2)C3)cc1 | -16.9% (inactive) | 
COc1c(O)cc2oc(-c3ccc(O)c(O)c3)cc(=O)c2c1O |  | 3.55 µM (active)
COc1ccc(NC(=O)c2ccco2)cc1NC(=O)COc1ccc(C)c(C)c1 |  | 89.1 µM (active)
COc1ccc(C(=O)Nc2nc(-c3ccc(OC)cc3)c(-c3ccc([N+](=O)[O-])cc3)s2)cc1 |  | 79.4 µM (active)
CCCNC(=O)C1CCN(c2nc3ccc(C)cc3[nH]2)CC1 | -9.68% (inactive) | 
CC(C)(C)c1ccc(C(=O)NCC(c2ccco2)S(=O)(=O)c2ccc(F)cc2)cc1 (stereo not given) | -19.1% (inactive) | 
O=C(COc1ccccc1F)OCc1cc(=O)n2nc(C3CCCCC3)sc2n1 | -18% (inactive) | 
CC(Oc1ccccc1)C(=O)Nc1oc(-c2ccco2)c(-c2ccco2)c1C#N (stereo not given) |  | 20 µM (active)
COC(=O)c1ccc2c(c1)N(CC(=O)Nc1ccc(C)c(C)c1)C(=O)c1ccccc1S2 | -15.5% (inactive) | 

SMILES | activity change, negative = inhibition | Potency
COc1ccc(CNC(=O)Cc2coc3ccc(C(C)C)cc23)cc1 | -8.76% (inactive) | 
Cc1ccc(C)c2c1cc(C)c1nnc(SCC(=O)Nc3cccc(C(=O)O)c3)n12 | -10.7% (inactive) | 
COc1ccc(CCNC(=O)c2cc3cccc4c3n2CC(C)S4)c(OC)c1OC (stereo not given) | -16% (inactive) | 
COc1cc(OC)c(C2C=C(C(=O)O)Nc3ncnn32)cc1OC (stereo not given) | 1.66% (inactive) | 
CC(NC(=O)c1cc2c(=O)n3ccccc3nc2n(C(C)C)c1=N)c1ccccc1 (stereo not given) | -0.776% (inactive) | 
COc1ccc(-c2nc3ccc(C(=O)NCc4ccc(C)cc4)cc3nc2-c2ccc(OC)cc2)cc1 | -17.2% (inactive) | 
COc1ccc2c(c1)Cc1sc(NC(=O)c3ccccc3Br)nc1-2 | -17.5% (inactive) | 
O=[N+]([O-])c1cc(Cl)cc(/C=N/NC(=S)Nc2cc(S(=O)(=O)N3CCOCC3)ccc2Cl)c1O |  | 50.1 µM (active)
COc1ccc(OC)c(NC(=O)/C=C/c2ccc(C)o2)c1 | -18.9% (inactive) | 
Cc1ccc(S(=O)(=O)Nc2nc(N)n(-c3ccccc3)n2)cc1 | -3.75% (inactive) | 
COc1ccc(Cn2ccc3nc(C)c(C(=O)Nc4ccc(C)c(F)c4)cc3c2=O)cc1 | -17.6% (inactive) | 
COc1ccc(-c2cc(=O)c3c(O)cc(O[C@@H]4O[C@H](CO[C@@H]5O[C@@H](C)[C@H](O)[C@@H](O)[C@H]5O)[C@@H](O)[C@H](O)[C@H]4O)cc3o2)cc1O |  | 79.4 µM (active)
CC1=C(C(=O)OCc2ccc(C)cc2)C(c2ccccc2Cl)CC(=O)N1 (stereo not given) | -16.9% (inactive) | 
CC(C)(C)CC(=O)Nc1nnc(SCC(=O)NCc2cccs2)s1 | -15.9% (inactive) | 
COc1ccc(CCNC(=O)Cn2c(=O)cc(C(F)(F)F)c3c(C)nn(C)c32)c(OC)c1 | -11.4% (inactive) | 
Cc1ccc(NS(=O)(=O)c2ccc3c(c2)n(C)c(=O)c(=O)n3C)c(C)c1 | -4.89% (inactive) | 
C#CCOCCOCCOCCNc1nc(N2CCN(C(=O)CCCCCCCCCCNC(=O)[C@H](CCCCN)n3cc(C)nn3)CC2)nc(N2CCN(C(=O)CCCCCCCCCCNC(=O)[C@H](CO)n3cc(CCCSC)nn3)CC2)n1 |  | 89.1 µM (active)
CCOc1ccc(NC(=O)C(=O)NCCc2csc3nc(-c4ccccc4F)nn23)cc1 | -19.2% (inactive) | 
Cc1oc2c(c1C(=O)Nc1ccc(F)c(F)c1)C1=NCCN1C=N2 | -11.1% (inactive) | 
CCc1nnc(NC(=O)CCC(=O)NCc2ccccc2OC)s1 | -7.14% (inactive) | 
Cc1cccc(N2CCN(c3ccc(C(=O)O)cc3NC(=O)c3ccccc3F)CC2C)c1 (stereo not given) | -3.62% (inactive) | 
CC1CCN(C(=O)CSc2nnc(-c3ccco3)n2N)CC1 | -18.2% (inactive) | 
NS(=O)(=O)c1ccc2nc(NC(=O)COc3ccccc3)sc2c1 | 5.57% (inactive) | 
COc1ccccc1Nc1c2c(nc3ccc(NC(=O)/C=C/c4cc(OC)c(OC)c(OC)c4)cc13)CCCC2 | -19% (inactive) | 

SMILES | activity change, negative = inhibition | Potency
CCc1ccc(C2C(C(=O)Nc3ccccc3)=C(C)Nc3c(C(=O)Nc4ccc(C)cc4)cnn32)cc1 (stereo not given) | -11.1% (inactive) | 
CCc1ccc2nc3sc(C(=O)Nc4nnc(CC)s4)c(N)c3cc2c1 |  | 50.1 µM (active)
CC(CNC(=O)c1nnc(Cc2cccc(F)c2)o1)c1ccccc1 (stereo not given) | -15.9% (inactive) | 
C=CCC1(C#N)C(=S)NC(C)=C(C(=O)OCC)C1c1ccccc1 (stereo not given) | -9.51% (inactive) | 
CCCCOC(=O)CSc1ncnc2sc3c(c12)CCC(C)C3 (stereo not given) | -13.5% (inactive) | 
COc1cccc(NC(=O)CSC2=Nc3ccccc3C3=NC(CC(=O)NC4CCCCC4)C(=O)N23)c1 (stereo not given) | -0.885% (inactive) | 
O=C(Nc1cc(C(F)(F)F)ccc1Cl)c1nc2ccccc2nc1N1CCCCC1 | -8.05% (inactive) | 
COc1ccc(Cn2c(C(=O)O)c(CNCCc3cccs3)c3ccc(OC)cc32)cc1 | -16.6% (inactive) | 
CCOc1ccc(C(=O)Nc2ccc3nc4c(c(Nc5ccccc5OC)c3c2)CCCC4)cc1 | -17% (inactive) | 
CCOc1ccc(NC(=O)c2cn(C3CCCCC3)c(=O)c3c2c2ccccc2n3C)cc1 | -24.7% (inactive) | 
CCc1ccc(NS(=O)(=O)c2ccc3[nH]cc(C(=O)NCCc4cccc(C)c4)c(=O)c3c2)cc1 | -14.7% (inactive) | 
COc1ccc(S(=O)(=O)Nc2cc3c(C(=O)OC(C)C)c(C)oc3c3ccccc23)cc1 | -13.5% (inactive) | 
Cc1c(C(=O)Nc2ccccn2)oc2ccc(Br)cc12 |  | 39.8 µM (active)
Cc1cccc(C(=O)N2c3nc(-c4ccco4)nn3C3(CCCCC3)[C@@H]3CCCC[C@@H]32)c1 | -12.1% (inactive) | 
O=C(Nc1cc(C(F)(F)F)ccc1Cl)c1cc2nc(-c3ccc4c(c3)OCO4)cc(C(F)(F)F)n2n1 | -14.8% (inactive) | 
CC(C)(C)n1c(=O)[nH]c2c(c1=O)CCC2 | -3.5% (inactive) | 
Cc1ccc2nc(CNC(=O)c3ccccc3)[nH]c2c1 | -13.4% (inactive) | 
Cc1ccccc1CSc1nc(-c2ccccc2)nc2c1Cc1c(CO)cnc(C)c1O2 | -10.2% (inactive) | 
CC(Oc1ccccc1)C(=O)NN1Cc2ccccc2C1=N (stereo not given) | 6.77% (inactive) | 
CCOC(=O)C1=C(C)OC(N)=C(C#N)C1c1cncc(-c2ccc(F)cc2)c1 (stereo not given) | -10.5% (inactive) | 
CCCN1CCN(C(=O)Cn2ncc3ccccc32)CC1 |  | 25.1 µM (active)
COc1cc2c(=O)c(S(=O)(=O)c3ccc(C(C)C)cc3)cn(Cc3ccccc3C)c2cc1OC | -6.1% (inactive) | 
O=C(O)C1CCN(c2ccc([N+](=O)[O-])cc2[N+](=O)[O-])CC1 |  | 25.1 µM (active)
